About 83,000 compounds went through this panel and 20% of them were active in at least one assay; those are over-represented in the sample as a whole.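 Cells were grown in 96-well plates and exposed to the test compound at a single concentration for 48 hours; results are reported as percent growth, with values below 10 considered active.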 A number with no mark means an inactive call. Active and inactive are the calls of the source.
Experiments:
Test in all cases: NCI-60 one-dose screen, 48 h (100 = growth as untreated, 0 = no growth, -100 = all killed)
Conditions in all cases: 10 µM unless noted
DU-145 prostate = system: DU-145 prostate
MALME-3M melanoma = system: MALME-3M melanoma
MDA-MB-231 breast = system: MDA-MB-231 breast
RXF 393 renal = system: RXF 393 renal
SF-268 CNS = system: SF-268 CNS
SF-295 CNS = system: SF-295 CNS
SF-539 CNS = system: SF-539 CNS
UACC-257 melanoma = system: UACC-257 melanoma
M14 melanoma = system: M14 melanoma
HCT-15 colon = system: HCT-15 colon
HT29 colon = system: HT29 colon
SNB-75 CNS = system: SNB-75 CNS
SNB-19 CNS = system: SNB-19 CNS
U251 CNS = system: U251 CNS
PC-3 prostate = system: PC-3 prostate
SK-MEL-5 melanoma = system: SK-MEL-5 melanoma
UACC-62 melanoma = system: UACC-62 melanoma
LOX IMVI melanoma = system: LOX IMVI melanoma
SK-MEL-28 melanoma = system: SK-MEL-28 melanoma
K-562 leukemia = system: K-562 leukemia

Row | Compound | growth (DU-145 prostate) [%] | growth (MALME-3M melanoma) | growth (MDA-MB-231 breast) [%] | growth (RXF 393 renal) [%] | growth (SF-268 CNS) [%] | growth (SF-295 CNS) | growth (SF-539 CNS) | growth (UACC-257 melanoma) [%] | growth (M14 melanoma) | growth (HCT-15 colon) | growth (HT29 colon) | growth (SNB-75 CNS) [%] | growth (SNB-19 CNS) [%] | growth (U251 CNS) | growth (PC-3 prostate) | growth (SK-MEL-5 melanoma) | growth (UACC-62 melanoma) | growth (LOX IMVI melanoma) | growth (SK-MEL-28 melanoma) [%] | growth (K-562 leukemia) [%]
1 | O=C(Cc1ccc(Nc2ccnc(C(F)(F)F)c2)cc1)N/N=C/c1ccccc1O | 39.3 | 38.8% | 27.9 | 49 | 28.6 | 30% | 24.1% | 34.7 | 8.64% (active) | 14.6% | 75.4% | 30.8 | 31.1 | 23.8% | 71.1% | 10.8% | 10.8% | 9.12% (active) | 106 | –
2 | O=C(Nc1cccc(Cl)c1)Nc1cc(C(F)(F)F)ccc1Cl | – | 5.85% (active) | 25.5 | 40.7 | 41.8 | -1.4% (active) | 43.5% | 19.6 | 18.2% | 9.83% (active) | 4.03% (active) | 18.2 | 16.6 | 6.86% (active) | -3.53% (active) | 24.4% | -8.9% (active) | -11.8% (active) | 25.5 | 16.4
3 | CCOc1cccc(/C=N/NC(=O)c2ccc(Nc3ccnc(C(F)(F)F)c3)cc2)c1O | 29.8 | 19.9% | 27.4 | 22 | 22.7 | 8.46% (active) | 0.3% (active) | 12.4 | -20.3% (active) | 19.1% | 49.3% | 20.6 | 20 | 15.9% | 50.8% | -54.3% (active) | -6.19% (active) | 2.5% (active) | 19.2 | –
4 | COc1ccc(/C(=C\c2ccc3c(c2)OCO3)C(=O)Nc2nc3ccc(F)cc3s2)cc1OC | 98.2 | – | 109 | 111 | 98.5 | – | 96.3% | 112 | 94.3% | 108% | 95.3% | 90.9 | 109 | 96.2% | 88.2% | 104% | 108% | 101% | 102 | 101
